Only some compounds are listed: those with a hit (about 19% of all), similar ones and a draw of the others.
TDP1 cell noCPT = qHTS for Inhibitors of human tyrosyl-DNA phosphodiesterase 1 (TDP1): qHTS in cells in absence of CPT. DT40 Tdp1-/- hTDP1 cells, no CPT, ATP luminescence, 48 h. Potency, µM (highest dose often 46.2 µM), for the others: at the highest dose activity change, negative = growth inhibition, actives largely listed as inhibitors. 420,000 tested, 15% active. AID 686978, 2013; note: potency is the fitted concentration of half-maximal effect; nearly all actives have a fitted effect of over 55% in size
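Growth of hTDP1-complemented DT40 Tdp1-knockout cells is measured by ATP luminescence after at least 48 hr compound exposure at 37 °C, with DMSO substituting for the 20 nM CPT used in the parallel screen.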
IL1B secr inh = inflammasome signaling inhibition, IL-1 beta readout | THP-1 LPS/ATP IL-1B secretion, AlphaLISA, 16 h; active compounds read low | activity change, % at 57.5 µM | 360,000 tested, 4.7% active | AID 743279; in the data active = activity change below about -50%; inconclusive = mostly about -30% to -49%
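Secreted IL-1B measured by AlphaLISA bead assay after 16 h compound exposure of THP-1 cells; compounds (final up to 57.5 uM) added 1 h before LPS (250 ng/mL) and ATP (1.25 mM) stimulation; lower signal means less secretion.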
Giardia killer = Giardia lamblia killing; Giardia lamblia trophozoite viability; activity change, % at 7.66 µM, hits read low; 340,000 tested, 0.15% active; AID 540267; in the data active = activity change below about -80%; inconclusive = between about -30% and that limit;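 note: parasites exposed to compound for two days anaerobically before the ATP read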
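Luminescent ATP signal served as the viability read-out, measured 15-30 min after adding ATP detection reagent to trophozoites that had been incubated with compounds for 48 hrs at 37 deg C anaerobically at 100 cells/well.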
TDP1 inh = TDP1 (human) enzyme inhibition; Q9NUW8; recombinant TDP1, AlphaScreen DNA substrate cleavage; Potency, µM (series often up to 130 µM), for inactives: top-dose activity change, negative = inhibition, most hits filed as inhibitors; 350,000 tested, 0.28% active; AID 485290; note: potency is the fitted concentration of half-maximal effect; nearly all actives have a fitted effect of over 40% in size
Target sequence (Q9NUW8 whole entry, looked up): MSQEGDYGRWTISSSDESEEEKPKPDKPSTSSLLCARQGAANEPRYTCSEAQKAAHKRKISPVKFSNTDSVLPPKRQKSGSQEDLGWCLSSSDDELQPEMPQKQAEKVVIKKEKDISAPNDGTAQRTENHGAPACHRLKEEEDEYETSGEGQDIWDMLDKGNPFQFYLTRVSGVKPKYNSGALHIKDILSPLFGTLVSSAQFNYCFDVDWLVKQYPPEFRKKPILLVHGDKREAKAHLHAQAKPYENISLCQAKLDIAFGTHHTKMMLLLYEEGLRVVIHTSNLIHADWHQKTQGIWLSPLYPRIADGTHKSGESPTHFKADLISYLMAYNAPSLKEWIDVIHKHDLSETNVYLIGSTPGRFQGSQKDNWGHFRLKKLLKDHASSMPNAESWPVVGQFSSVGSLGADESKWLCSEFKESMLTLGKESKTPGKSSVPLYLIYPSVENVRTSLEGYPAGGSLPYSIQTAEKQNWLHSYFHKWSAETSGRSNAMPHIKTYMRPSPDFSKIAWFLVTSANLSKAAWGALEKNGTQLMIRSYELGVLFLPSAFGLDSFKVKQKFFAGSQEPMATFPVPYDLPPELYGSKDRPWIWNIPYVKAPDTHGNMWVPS
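Recombinant E. coli-expressed Tdp1 (1 nM) preincubated with compound 15 min at RT, then 5'-biotin/3'-phosphotyrosine-FITC DNA substrate (15 nM) added for 5 min. AlphaScreen beads (10 ug/ml) added, 10 min RT; tyrosine-FITC cleavage read as signal loss.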
TDP1 cell CPT = DT40-hTDP1 cell growth loss with CPT. 420,000 tested, 12% active. AID 686979. chicken DT40 Tdp1-/-;hTDP1 cells + 20 nM CPT, ATP luminescence, 48 h. Potency, µM (top dose mostly 46.2 µM), for the others: at the highest dose activity change, negative = growth inhibition, usual class: inhibitors; note: potency is the fitted concentration of half-maximal effect; nearly all actives have a fitted effect of over 55% in size
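Chicken DT40 Tdp1-/- cells complemented with human TDP1, 400 cells/well, exposed to compounds plus 20 nM camptothecin for at least 48 h at 37 C; viability read as ATP content by CellTiter-Glo luminescence.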
ELG1 repair inh = blocks ELG1-dependent DNA repair in HEK293T cells. HEK293T ELG1-luciferase reporter, luminescence, 16 h; DNA damage induced by 5-fluorouridine. Potency, µM (top dose mostly 46.1 µM), without a hit: top-dose activity change, negative = inhibition, hits mostly inhibitors. 330,000 tested, 2.3% active. AID 504467; note: potency is the fitted concentration of half-maximal effect; nearly all actives have a fitted effect of over 55% in size
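Quantitative HTS, concentration-response format. 2,000 cells/well co-treated with 5-fluorouridine and compound, 16 hr in 5% CO2 at 37 °C; ONE-Glo luminescence read after 30 min.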
Numbers without * were called inactive; ? = inconclusive; · = not tested or not shown; [ ] = remark or other dose. Unless noted, calls come from the whole dose curve; as a rule, active = well fitted curve in the direction sought with a large enough effect; inconclusive = small, poorly fitted or top-dose-only effect, or another doubt; inactive = no such curve, though single readings can be large; an effect the other way counts as inactive or inconclusive. % is set by controls: 0 for no effect and ±100 for the full control effect.

SMILES | TDP1 cell noCPT | IL1B secr inh | Giardia killer | TDP1 inh | TDP1 cell CPT | ELG1 repair inh
COc1ccc(OC)c(-c2ccccc2/C=N/NS(=O)(=O)c2ccc(C)cc2)c1 | · | · | · | 8%[21 µM] | · | ·
O=C(CCl)c1ccc(Cc2ncc(C(F)(F)F)cc2Cl)s1 | 5.2µM* | -104* | -10 | 5% | 3.3µM* | 1%
CCN(CC(=O)NC(=O)NCc1ccco1)Cc1ccccc1 | -24% | -1 | -6 | -7%[0.505 µM] | -19% | 18%
Cc1cc(NC(=O)CSc2nc(C(C)C)nc3ccccc23)no1 | ? | -18 | 5 | -6% | ? | 15µM*
CCOC(=O)c1c(C)n(-c2ccccc2)c2ccc(OC(=O)c3cccc(C)c3)cc12 | ? | · | · | -8%[12.3 µM] | ? | ·
CCOc1ccc(NC(=O)[C@H](Cc2ccccc2)NC(=O)C2CCNCC2)cc1 | -4% | -19 | -15 | 0% | -2% | ?
CSc1cccc(N2CC(C(=O)Nc3cccc(S(=O)(=O)N4CCCC4)c3)CC2=O)c1 (centres undefined) | 15µM* | 6 | 4 | 1% | 21µM* | ?
O=C(/C(=C/O)N=Nc1ccccc1)c1cccs1 | ? | -74* | -22 | 9% | ? | -26%
COc1ccc(S(=O)(=O)N2CCN(c3ccccc3)CC2)cc1-c1noc(C)n1 | -9% | · | 2 | 9% | 11% | ·
C(=C\c1ccccc1)/CN1CCN(C(c2ccccc2)c2nnnn2-c2ccc3c(c2)OCCO3)CC1 (centres undefined) | ? | 0 | · | · | ? | ·
Cc1oc(-c2cccc(Cl)c2)nc1CSc1nc2ncccc2[nH]1 | 21µM* | · | · | 0% | ? | ·
COCCN(C(=O)COC(=O)c1cc2ccccc2cc1O)c1c(N)n(Cc2ccccc2)c(=O)[nH]c1=O | -21% | 10 | 1 | 9% | -8% | 16%
COc1ccccc1N1CCN(C(=O)CSc2ncnc3scc(-c4ccccc4)c23)CC1 | 16µM* | -16 | -4 | 3% | ? | ?
Cc1ccc(-n2nc(CO)c(C(=O)NC(C)c3ccccc3)n2)cc1C (centres undefined) | ? | · | · | 2% | ? | ·
O=C(c1c[nH]c(C(=O)C(Cl)(Cl)Cl)c1)c1ccc(F)cc1Cl | 13µM* | -63* | -10 | 5% | ? | -15%
CC1CCc2c(cc(-c3ccccc3)n2-c2ccc(C(=O)NC(C)C)cc2)C1 (centres undefined) | 21µM* | · | · | 4% | ? | ·
O=C(Cn1cc(COc2c(F)c(F)c(Br)c(F)c2F)nn1)c1ccc(O)cc1 | ? | 0 | 11 | · | ? | ·
N#Cc1cc([N+](=O)[O-])ccc1N1CCCC1 | ? | -22 | 0 | 3% | -27% | 0%
CCOC(=O)C1=CCN(S(=O)(=O)c2ccc(C)cc2)C1c1ccc(CC)cc1 (centres undefined) | 18µM* | 0 | · | · | ? | ·
COc1ccc(C(=O)Nc2nnc(SCc3cc(=O)c4cc(C)cc(C)c4[nH]3)s2)cc1 | -20% | · | · | 3% | -18% | ·
CCOC(=O)C1(CCCc2ccccc2)CCN(C(=O)CCCn2cncn2)CC1 | 26µM* | -8 | 2 | 5% | ? | -13%
CC(OC(=O)c1c2c(nc3ccccc13)/C(=C\c1ccc3c(c1)OCO3)CCC2)C(=O)Nc1ccc(S(N)(=O)=O)cc1 (centres undefined) | 18µM* | ? | -3 | -3% | ? | ?
Cc1ccccc1CNC(=O)c1ccc(Cl)c([N+](=O)[O-])c1 | ? | · | 19 | 6% | ? | -18%
CCOC(=O)c1cc(=O)n2nc(-c3ccccc3F)nc2s1 | 23µM* | -24 | 12 | -4% | ? | 16%
COc1ccc(C)c2sc(=NC(=O)c3ccccc3)n(C)c12 | 21µM* | 52 | 41 | 2% | ? | ?
SMILES | TDP1 cell noCPT | IL1B secr inh | Giardia killer | TDP1 inh | TDP1 cell CPT | ELG1 repair inh
O=C(N/N=C/c1ccncc1)c1ccccc1[N+](=O)[O-] | -10% | -6 | -6 | 5% | 5% | 9%
Cc1cccc(NC(=O)CN2CCN(C(=O)c3oc4c(Cl)cccc4c3C)CC2)c1C | ? | -4 | -8 | 1% | ? | ?
Cn1c(=O)c2c(n3c4ccccc4nc13)NC(=O)CC2c1cccc(F)c1 (centres undefined) | -27% | · | · | 7% | -22% | ·
COc1ccc(NC(=O)[C@H](C)NC(=O)C2CCN(S(=O)(=O)c3ccc(OC)cc3)CC2)cc1 | 17% | ? | -13 | 2% | -15% | -2%
Cc1ccc(CNC(=O)C(C)n2c(=O)cc(-c3ccccc3)c3c(C)nn(C)c32)cc1 (centres undefined) | ? | · | · | 6% | 18µM* | ·
COc1ccc(-c2csc(N(CC3CCCO3)C(=O)c3ccc(C)cc3)n2)cc1 (centres undefined) | 23µM* | -19 | -1 | -2% | 26µM* | ?
CC(=O)c1cc(-c2ccccc2)n(CC(=O)NC2CCCCCC2)c1C | ? | · | · | 1% | ? | ·
COc1ccc(NC(=S)N(Cc2ccc(N(C)C)cc2)Cc2ccco2)cc1 | ? | -76* | -5 | 5% | 2% | ?
Cc1nc2nc(NC(=O)c3ccco3)[nH]n2c(=O)c1C | 15% | 9 | -3 | 4% | 3% | 20%
CCCCNC(=O)Cn1ncc2c(C)n(Cc3cccc(Cl)c3)c(C)c2c1=O | 21µM* | · | · | -5% | 23µM* | ·
CCOc1cc(C(=O)N2CCc3c([nH]c4ccccc34)C2c2ccccc2)cc(OCC)c1OCC (centres undefined) | 5.8µM* | · | · | 5% | 6.5µM* | ·
CCOC(=O)c1cccc(NC(=O)C2Cc3ccccc3N2C(=O)c2ccccc2)c1 (centres undefined) | -22% | · | · | 1% | -25% | ·
CCCN1CCC(NC(=O)Nc2cccc3ccccc23)CC1 | 13% | -19 | 10 | 4% | -30% | 0%
CCOC(=O)c1c(C)n(C)c2c(C)cc(O)c(OC(=O)CC)c12 | ? | -4 | -4 | -1% | 7.3µM* | 1%
CCCCC/C=C\C\C=C/C=C/C=C/[C@@H](SC[C@H](N)C(=O)O)[C@@H](O)CCCC(=O)O | 19%[0.628 µM] | · | · | 4% | 12%[0.628 µM] | ·
CCCCN(CC)CCCNC(=O)C1CCCN(c2ncnc3c2nc2n3CCCCC2)C1 (centres undefined) | 4% | · | · | 1% | -14% | ·
CCOc1cc(CNc2ccccc2)cc(Br)c1OCC(=O)NC(C)(C)C | ? | -87* | 20 | 4% | ? | -11%
CC(Oc1ccc2ccc(=O)oc2c1)C(=O)c1ccccc1 (centres undefined) | -18% | -8 | 24 | 6% | 5% | 22%
CC1CCN(S(=O)(=O)c2nnc(NC(=O)c3cccc(Cl)c3)s2)CC1 | 21µM* | 23 | -23 | 5% | 13µM* | ?

From PubChem
